Inconclusive results are not listed. The source made the active and inactive calls. Calls follow the shape of the dose curve; as a rule, active = well fitted inhibition curve with a large enough effect; inconclusive = small, poorly fitted or top-dose-only effect; inactive = flat fitted curve, though single readings scatter.
The compounds below were run on NIH3T3 (assay: qHTS assay to identify novel small-molecules to repurpose for Merkel cell carcinoma treatment (AID 1296009; also: nearly all actives have a fitted effect of over 60% in size)). Conditions: MCC and control cell lines, CellTiter-Glo viability, 72 h; at 44.8 µM (top of the series) unless noted.
Procedure, shortened: (§1)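 After compound transfer in DMSO, plates were kept 72 hr at 37 degree celsius. Luminescent ATP signal from CellTiter-Glo served as viability measure, normalized against DMSO and no-cell controls.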
% is scaled to controls: 0 for no effect and ±100 for the full control effect.

| SMILES | outcome |
| --- | --- |
| C=CCC1(C(C)CC)C(=O)NC(=O)NC1=O (centres undefined) | inactive |
| COc1cccc([C@@]2(O)CCCC[C@@H]2CN(C)C)c1 | inactive |
| C[N+]1(CCF)[C@@H]2CC[C@H]1CC(OC(=O)C(O)(c1ccccc1)c1ccccc1)C2 (some centres undefined) | inactive |
| O=c1oc2ccccc2c(O)c1Cc1c(O)c2ccccc2oc1=O | inactive |
| CC(=O)C1CCOC1=O (centres undefined) | inactive |
| O=C(O)c1ccc(=O)[nH]c1 | inactive |
| CC(C)(C)NCC(O)c1cc(Cl)c(N)c(C(F)(F)F)c1 (centres undefined) | inactive |
| Clc1ccccc1N1CCNCC1 | inactive |
| O=C1OC(c2ccc(O)c(S(=O)(=O)O)c2)(c2ccc(O)c(S(=O)(=O)O)c2)c2c(Br)c(Br)c(Br)c(Br)c21 | inactive |
| CC(NC(C)(C)C)C(=O)c1cccc(Cl)c1 (centres undefined) | inactive |
| COc1ccc2c3c1O[C@H]1[C@H](O)CC[C@H]4[C@@H](C2)N(C)CC[C@@]341 | inactive [at 92 µM] |
| C#CC(O)(C=CCl)CC (centres undefined) | inactive |
| O=c1[nH]c2ccccc2n1C1CCNCC1 | inactive |
| CCc1cc2c(s1)-n1c(C)nnc1CN=C2c1ccccc1Cl | inactive |
| C[C@]12CC[C@H]3[C@@H](CCC4=CC(=O)CC[C@@H]43)[C@@H]1CC[C@@H]2OC(=O)CCC1CCCCC1 | inactive |
| ClCCN1CCCC1 | inactive |

These compounds were tested on UISO in the same assay as above. Conditions: MCC and control cell lines, CellTiter-Glo viability, 72 h; series mostly up to 46 µM; activity change, negative = cytotoxicity: at the top concentration.
Procedure, shortened: as §1

| SMILES | activity change, negative = cytotoxicity | Potency |
| --- | --- | --- |
| O=C1c2ccccc2C(=O)C1C(=O)C(c1ccccc1)c1ccccc1 | -12.3% (inactive) | – |
| COc1cc(OC)c(OC)cc1C=O | – | inactive |
| CC(C)(N)Cc1ccccc1Cl | 1.25% (inactive) | – |
| CC(C)c1cccc(C(C)C)c1O | 6.17% (inactive) | – |
| CC(C)N(CCC(C(N)=O)(c1ccccc1)c1ccccn1)C(C)C (centres undefined) | 0.088% (inactive) | – |
| C=CCC1(C(C)CC)C(=O)NC(=O)NC1=O (centres undefined) | 13.8% (inactive) | – |
| COc1cccc([C@@]2(O)CCCC[C@@H]2CN(C)C)c1 | 13% (inactive) | – |
| C[N+]1(CCF)[C@@H]2CC[C@H]1CC(OC(=O)C(O)(c1ccccc1)c1ccccc1)C2 (some centres undefined) | 9.29% (inactive) | – |
| CCCCCCCCCC(=O)O[C@H]1CC[C@H]2[C@@H]3CCC4=CC(=O)CC[C@@H]4[C@H]3CC[C@]12C | 12.6% (inactive) | – |
| O=C(O)CCCc1ccc(N(CCCl)CCCl)cc1 | – | inactive |
| O=c1oc2ccccc2c(O)c1Cc1c(O)c2ccccc2oc1=O | -21.9% (inactive) | – |
| CC(=O)C1CCOC1=O (centres undefined) | 0.361% (inactive) | – |
| O=C(O)c1ccc(=O)[nH]c1 | 9.87% (inactive) | – |
| CCOC(=O)CC(SP(=S)(OC)OC)C(=O)OCC (centres undefined) | – | inactive |
| CC(C)(C)NCC(O)c1cc(Cl)c(N)c(C(F)(F)F)c1 (centres undefined) | 25.2% (inactive) | – |
| Clc1ccccc1N1CCNCC1 | 4.79% (inactive) | – |
| Nc1ccccc1 | 4.44% (inactive) | – |

| SMILES | activity change, negative = cytotoxicity | Potency |
| --- | --- | --- |
| O=C1OC(c2ccc(O)c(S(=O)(=O)O)c2)(c2ccc(O)c(S(=O)(=O)O)c2)c2c(Br)c(Br)c(Br)c(Br)c21 | 19.1% (inactive) | – |
| CC(NC(C)(C)C)C(=O)c1cccc(Cl)c1 (centres undefined) | – | inactive |
| COc1ccc2c3c1O[C@H]1[C@H](O)CC[C@H]4[C@@H](C2)N(C)CC[C@@]341 | -24.6% [at 92.7 µM] (inactive) | – |
| C#CC(O)(C=CCl)CC (centres undefined) | 18.7% (inactive) | – |
| C[C@]12CC[C@@H]3c4ccc(OC(=O)N(CCCl)CCCl)cc4CC[C@H]3[C@@H]1CC[C@@H]2OP(=O)(O)O | 23.1% (inactive) | – |
| O=c1[nH]c2ccccc2n1C1CCNCC1 | 0.219% (inactive) | – |
| Oc1ccc(Cl)cc1 | 21.6% (inactive) | – |
| NC(=O)c1cc([N+](=O)[O-])cc([N+](=O)[O-])c1 | -2.6% (inactive) | – |
| O=C1c2ccccc2C(=O)c2ccccc21 | 8.68% [at 16.1 µM] (inactive) | – |
| CCc1cc2c(s1)-n1c(C)nnc1CN=C2c1ccccc1Cl | 17.3% (inactive) | – |
| CN1CC[C@]23c4c5ccc(O)c4O[C@H]2[C@@H](O)CC[C@H]3[C@H]1C5 | -23.1% [at 92.7 µM] (inactive) | – |
| C=CCN1C[C@H](C)N([C@H](c2ccc(C(=O)N(CC)CC)cc2)c2cccc(OC)c2)C[C@H]1C | 3.27% (inactive) | – |
| COC(=O)[C@@H](N)CCCN/C(N)=N/[N+](=O)[O-] | 3.75% (inactive) | – |
| CC(=O)OCC1=C(C(=O)O)N2C(=O)[C@@H](N)[C@H]2SC1 | 16.2% [at 16.1 µM] (inactive) | – |
| CN1C(=O)CCS(=O)(=O)C1c1ccc(Cl)cc1 (centres undefined) | – | inactive |
| ClCCN1CCCC1 | -0.289% (inactive) | – |

From PubChem BioAssay (NCATS)
